# Several values for one entry are separate records, joined by “and”; a condition that tells them apart may be missing. Equal values may be shown once. Unmarked numbers belong to inactive results. Results filed as inconclusive are left out. A call without a number means that no potency is given here. Activity calls are given as the source filed them. The call rests on the fitted dose curve; in most records, active means well fitted curve in the direction sought with a large enough effect; inconclusive means small, poorly fitted or top-dose-only effect, or another doubt; inactive means no such curve, though single readings can be large; an effect the other way counts as inactive or inconclusive. Where a SMILES comes first, the peptide text is derived from it. [ ]: non-standard residue; d: D form.
# How the values were obtained:
# [1] = biological target: Glutathione peroxidase 1 (Homo sapiens) (UniProt P07203); test: Primary qHTS Assay for Inhibitors of Recombinant Selenoprotein Glutathione Peroxidase 1 (GPX1) (AID 1845191); further: nearly all actives have a fitted effect of over 65% in size
# Outline: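 GR-coupled assay: compounds preincubated 30 min at room temperature with GPX1, then reaction started with CHP; final 10 nM GPX1, 1 mM GSH, 0.5 mM CHP, 0.5 mM NADPH, 100 nM GR, 0.01% BSA, pH 7.5 Tris buffer. NADPH fluorescence (340/450 nm) read at 0 and 15 min.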
# [2] = biological target: Phospholipid hydroperoxide glutathione peroxidase GPX4 (Homo sapiens) (UniProt P36969); test: Primary qHTS Assay for Inhibitors of Recombinant Selenoprotein Glutathione Peroxidase 4 (GPX4) (AID 1845192); further: nearly all actives have a fitted effect of over 65% in size; on activity change, negative = inhibition: series mostly up to about 50 µM
# Outline: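 GR-coupled assay: recombinant GPX4 preincubated 30 min with compound at room temperature; final 200 nM GPX4, 1 mM GSH, 0.5 mM cumene hydroperoxide, 0.5 mM NADPH, 100 nM GR, 0.01% BSA, pH 7.5 Tris. NADPH fluorescence (340/450 nm) read at 0 and 15 min.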
# [3] = biological target: Luciferin 4-monooxygenase (Photinus pyralis) (UniProt P08659); test: Primary firefly luciferase (FLuc) qHTS assay for identification of artifact compounds. (AID 1845220); further: nearly all actives have a fitted effect of over 60% in size; on activity change, negative = inhibition: series mostly up to about 54 µM
# Outline: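 Enzymatic FLuc inhibition assay: compounds pre-exposed to luciferin/ATP (10 uM each) for 15 min, then purified P. pyralis enzyme at 10 nM added. Read-out: luminescence at 5 min.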
# [4] = Primary fluorescence-based thiol-reactive (MSTI) qHTS assay for identification of artifact compounds. (AID 1845221); further: nearly all actives have a fitted effect of over 65% in size; further: potency means the concentration at half of the fitted maximal effect;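 on activity change, negative = thiol reactive: series mostly up to about 54 µM; thiol-reactive compounds lower the probe fluorescence signal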
# Outline: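 MSTI probe at 4 uM final in 2% DMSO/PBS pH 7.4; compounds, 1 h at room temperature in dark. Fluorescence Ex/Em 525/598 nm, normalised to Acetyl-MSTI and MSTI, fitted to 4-parameter Hill.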
# [5] = system: Nanoluciferase (engineered Oplophorus gracilirostris luciferase); test: Primary Nanoluciferase (NLuc) qHTS assay for identification of artifact compounds. (AID 1845222); further: potency means the concentration at half of the fitted maximal effect;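 on activity, negative = inhibition: NLuc secreted into diluted conditioned medium of S16 cells; series mostly up to about 54 µM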
# Outline: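 S16 cell supernatant NLuc, 1:55; cpds qHTS; 15 min RT dark; Nano-Glo substrate 1:100, 5 min; luminescence; Hill fit of % inhibition.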
# [6] = Primary redox qHTS assay for identification of artifact compounds. (AID 1845223)
# Outline: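 Amplex Red (25 uM) and HRP (250 mU/mL) in HBSS, with compounds for 15 min, then 250 uM DTT for 30 min, room temperature, dark. Fluorescence 525/598 nm read; normalized to DMSO and 10 uM DA3003; Hill fit.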
# Glutathione peroxidase 1 (Homo sapiens), sequence (P07203 whole entry, looked up): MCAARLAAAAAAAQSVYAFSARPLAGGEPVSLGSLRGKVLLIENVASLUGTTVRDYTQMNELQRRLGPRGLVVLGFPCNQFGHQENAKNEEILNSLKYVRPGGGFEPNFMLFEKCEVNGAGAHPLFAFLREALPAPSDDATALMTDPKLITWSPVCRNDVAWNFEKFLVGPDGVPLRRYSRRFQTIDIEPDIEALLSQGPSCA
# Phospholipid hydroperoxide glutathione peroxidase GPX4 (Homo sapiens), sequence (P36969 whole entry, looked up): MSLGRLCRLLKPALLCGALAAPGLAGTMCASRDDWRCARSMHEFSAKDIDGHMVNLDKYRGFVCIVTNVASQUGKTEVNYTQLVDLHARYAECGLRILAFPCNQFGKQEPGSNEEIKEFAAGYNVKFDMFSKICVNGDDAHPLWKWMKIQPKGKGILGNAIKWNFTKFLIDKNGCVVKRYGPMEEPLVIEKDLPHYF
Compound,Potency [1],Potency [2],Potency [3],Potency [4],Potency [5],Potency [6],"activity change, negative = inhibition [3]","activity change, negative = thiol reactive [4]","activity, negative = inhibition [5]",redox activity (% of DA3003) [6],"activity, negative = inhibition [1]",outcome [2]
Clc1ccc2c(c1)C1=NCCN1c1c(-c3noc(C4CC4)n3)ncn1-2,inactive,inactive,inactive,inactive,inactive,inactive,,,,,,
C[C@@H](OC(=O)/C=C/c1ccc(O)cc1)C1=C[C@]2(C=C[C@@H]3C(C(=O)O)=CO[C@@H](O[C@@H]4O[C@H](CO[C@@H]5O[C@H](CO)[C@@H](O)[C@H](O)[C@H]5O)[C@@H](O)[C@H](O)[C@H]4O)[C@@H]32)OC1=O,inactive,inactive,inactive,3.98 µM (active),inactive,inactive,,,,,,
COC(=O)[C@H](CC1C=NC=N1)NCC12CC3CC(CC(C3)C1)C2 (stereo partly specified),inactive,inactive,inactive,inactive,inactive,inactive,,,,,,
CNC(=O)O[C@H]1COc2ccc(N3CCN(C4COC4)CC3)cc2[C@@H]1NC(=O)c1ccc(F)cc1,inactive,inactive,inactive,inactive,inactive,inactive,,,,,,
CC(=O)O[C@@H]1C[C@@]23C[C@@]24CC[C@H](OC2OC[C@@H](O)[C@H](O)[C@H]2O)C(C)(C)[C@@H]4CC[C@H]3[C@]2(C)CC3OC4(C[C@@H](C)C3[C@@]12C)OCC1(C)OC14 (stereo partly specified),inactive,inactive,inactive,inactive,inactive,inactive,,,,,,
O=C1CC(c2ccc([N+](=O)[O-])cc2)=NN1c1ccccc1,inactive,inactive,inactive,4.74 µM (active),inactive,inactive,,,,,,
COc1c(C)c(C(=O)c2ccc(N)c(C(=O)O)c2)n2ccccc12,inactive,inactive,inactive,4.74 µM (active) and 5.32 µM (active),9.53 µM (active),inactive,,,,,,
CC1(C)NC2N(C1=O)c1ccccc1C2(O)CC(C(=O)O)n1cnc2ccccc2c1=O (stereo unspecified),inactive,inactive,inactive,inactive,inactive,inactive,,,,,,
CC1(CO)CC[C@]2(C(=O)O[C@@H]3O[C@H](CO)[C@@H](O)[C@H](O)[C@H]3O)CC[C@]3(C)C(=CCC4[C@@]5(C)C[C@H](O)[C@H](O[C@@H]6OC[C@@H](O)[C@H](O)[C@H]6O)[C@@](C)(CO)C5CC[C@]43C)C2C1 (stereo partly specified),inactive,inactive,,,,,4.3% [at 11.6 µM],76.2% [at 11.5 µM],0% [at 11.6 µM],6.69% [at 11.5 µM],,
CCNC(=O)[C@H]1O[C@H](n2cnc3c(NCC(c4ccccc4)c4ccccc4)nc(C(=O)NCCNC(=O)NC4CCN(c5ccccn5)CC4)nc32)[C@H](O)[C@@H]1O,inactive,inactive,inactive,inactive,inactive,inactive,,,,,,
C=C1CCC2C(OC(=O)C2(O)COC(C)=O)C2C(=C)C(O)CC12 (stereo unspecified),inactive,inactive,inactive,7.36 µM (active),inactive,inactive,,,,,,
CC(C#N)C(C)O[C@@H]1O[C@H](CO)[C@@H](O)[C@H](O)[C@H]1O (stereo partly specified),inactive,inactive,inactive,26.7 µM (active),inactive,inactive,,,,,,
C=CC(C)(O)CC/C=C(/C)C(=O)OC1C(OC2OCC(OC3OC(CO)C(O)C(O)C3O)C(OC3OCC(O)C(OC4OC(C)C(O)C(O)C4O)C3O)C2O)COC(OC(=O)C23CCC(C)(C)CC2C2=CCC4C5(C)CCC(OC6OC(CO)C(OC7OC(CO)C(O)C(OC8OCC(O)C(O)C8O)C7O)C(O)C6O)C(C)(C)C5CCC4(C)C2(C)CC3O)C1O (stereo unspecified),,,,,,,3.07% [at 6.45 µM],146% [at 6.41 µM],2.49% [at 6.45 µM],3.8% [at 6.41 µM],-7.71% [at 9.52 µM],inactive [at 9.73 µM]
C=CC1(C)CC(OC(=O)C(=C)C(O)COC(C)=O)C(C(=C)C(=O)OC)C(O)C1C(=C)CO (stereo unspecified),inactive,inactive,inactive,inactive,inactive,inactive,,,,,,
Cc1coc2c1CC1OC1(C)CCC1OC1(C)C2 (stereo unspecified),inactive,inactive,inactive,inactive,inactive,inactive,,,,,,
CC(=O)N[C@H](Cc1ccc(O)cc1)C(=O)N[C@H](CCCN=C(N)N)C(=O)N[C@H](Cc1ccccc1)C(N)=O (Ac-[dY]-[dR]-[dF]-NH2),inactive,inactive,inactive,inactive,inactive,inactive,,,,,,
C/C=C1/[C@H](O[C@@H]2O[C@H](CO)[C@@H](O)[C@H](O)[C@H]2O)OC=C(C(=O)OC)[C@H]1CC(=O)O[C@@H]1O[C@H](CO)[C@@H](O)[C@H](O)[C@H]1O,inactive,inactive,inactive,inactive,inactive,inactive,,,,,,
C=C1C2(CCC(=O)OC2(C)C)CC(OC(=O)/C(C)=C/C)C2(C)C13OC14C(=O)OC(C)(C(=O)C12C(=O)OC4C)C3OC(C)=O (stereo unspecified),inactive,inactive,inactive,inactive,inactive,inactive,,,,,,
N[C@H]1C[C@H]1c1ccc(-c2cccc(O)c2)cc1,inactive,inactive,inactive,inactive,inactive,inactive,,,,,,
Cc1ccc(Sc2cncc3sc(C(N)=O)cc23)cc1,inactive,inactive,inactive,inactive,inactive,inactive,,,,,,
C=C1CCC(OC(C)=O)C2(C)CC3(O)OC(=O)C(C)=C3CC12 (stereo unspecified),inactive,inactive,inactive,inactive,inactive,inactive,,,,,,

# From PubChem BioAssay (NCATS)
